# Source: PubChem
# KB-V1 MDR tox: KB-V1 MDR subline cytotoxicity; hit rate 3.4% among 400,000; KB-V1 MDR cells viability, CellTiter-Glo, 72 h; Potency, µM (series often up to 46.1 µM), usual class: cytotoxic; AID 1347076; further: on the % scale 0 is the no-effect control and ±100 the full control effect; nearly all actives have a fitted effect of over 60% in size
#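 Cytotoxicity via CellTiter-Glo luminescence after 72 h compound exposure at 37 degrees C. Cells: drug-selected KB-V1 line, DMEM phenol-red free plus 10% FBS. Compounds tested at multiple concentrations; normalized data fitted to concentration-effect curves.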
# MCF10A rereplic: induces DNA re-replication in MCF 10a normal breast cells. MCF 10A DNA re-replication, Hoechst nuclear intensity, 48 h. Potency, µM (series often up to 46.1 µM), without a hit: at the highest dose activity, positive = re-replication, most hits filed as activators. hit rate 2.9% among 350,000. AID 624296; further: % of control where 0% means no effect; nearly all actives have a fitted effect of over 50% in size
# KB-3-1 tox: kills parental KB-3-1 adenocarcinoma cells; Potency, µM (series often up to 46.1 µM), actives largely listed as cytotoxic; AID 1347075; KB-3-1 viability, CellTiter-Glo ATP luminescence, 72 h; hit rate 1.4% among 400,000; further: on the % scale 0 is the no-effect control and ±100 the full control effect; nearly all actives have a fitted effect of over 60% in size
#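 Cytotoxicity in the drug-sensitive parental line KB-3-1 was scored as loss of CellTiter-Glo luminescence following 72 h incubation with compound. Values come from curve fitting of normalized concentration-response data.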
# SW480 rerep: induces DNA re-replication in SW480 colon adenocarcinoma cells | SW480 DNA re-replication, Hoechst DNA content imaging, 48 h | Potency, µM (top dose mostly 46.1 µM), for the others: at the highest dose re-replication activation, actives largely listed as activators | hit rate 1.8% among 340,000; further: % of control where 0% means no effect; nearly all actives have a fitted effect of over 55% in size
#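 Per well, 250 cells were exposed to pinned compound for 48 hr. Nuclear DNA was visualised with Hoechst (40 min, 37 C) and total object intensity recorded by fluorescence scanning.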
# ELG1 repair inh: ELG1-dependent DNA repair inhibition. HEK293T ELG1-luciferase reporter, luminescence, 16 h; DNA damage induced by 5-fluorouridine. Potency, µM (series often up to 46.1 µM), without a hit: at the top dose activity change, negative = inhibition, usual class: inhibitors. hit rate 2.3% among 330,000. AID 504467; further: on the % scale 0 is the no-effect control and ±100 the full control effect; nearly all actives have a fitted effect of over 55% in size
#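 Cells (2,000 per well) received 5-fluorouridine plus test compound or DMSO and were incubated 16 hr at 37 °C, 5% CO2. Luciferase activity was read by luminescence 30 min after ONE-Glo addition; signal suppression marked inhibition of damage-induced ELG1 function.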
# Active calls of the source: *; i = inactive; ? = inconclusive; · = no result given; ! = a repeat was not active. Compounds with a hit are over-represented: about 8.1% of the library has one in this group of screens. The call rests on the fitted dose curve; in most records, active means well fitted curve in the direction sought with a large enough effect; inconclusive means small, poorly fitted or top-dose-only effect, or another doubt; inactive means no such curve, though single readings can be large; an effect the other way counts as inactive or inconclusive. Potency means the concentration at half of the fitted maximal effect.
SMILES,KB-V1 MDR tox,MCF10A rereplic,KB-3-1 tox,SW480 rerep,ELG1 repair inh
CCN(CC)C(=O)c1ccc(Nc2nnc(-c3ccc(O)cc3)c3ccccc23)cc1,?,0%,i,-13%,16µM*
CCCCNC(=S)N(C)/N=C/c1ccc(OCc2ccc(C(=O)OC)cc2)c(OC)c1,13µM*,?,i,3%,?
Cc1ccc(CCC(=O)Nc2cc(Cl)ccc2Cl)o1,i,-2%,i,7%,-9%
Cc1ccc(N(CC(=O)Nc2ccccc2-c2ccccc2)S(=O)(=O)c2ccccc2)c(C)c1,i,21µM*,i,5%,-1%
CCNc1nc(NC(C)(C)C)nc(N2CCCCC2)n1,i,18µM*,?,15µM*,-19%
Cc1nc2ccn(Cc3ccccc3)c(=O)c2cc1C(=O)Nc1ccc(F)cc1Cl,i,·,i,·,·
CC(=O)c1sc(Nc2nc3ccc(F)cc3s2)nc1C,i,?,i,9.2µM*,?
C=CCc1cc(OC)ccc1OCC(O)CN1CCN(c2ccc(OC)cc2)CC1 (stereo unspecified),18µM*!,?,i,8%,?
Cc1ccc(NC(=O)Cn2c(=O)n(-c3ccccc3)c(=O)c3ccc(C(=O)NCc4ccc5c(c4)OCO5)cc32)cc1,i,·,i,·,·
CCc1ccc(N2CC(C(=O)Nc3ccc(S(=O)(=O)N4CCOCC4)cc3)CC2=O)cc1 (stereo unspecified),i,3%,i,-2%,15%
COC(=O)Cn1c2ccc(OC)cc2c2nc3ccccc3nc21,i,1%,i,-2%,-18%
COc1ccccc1NC(=O)COC(=O)C1C2CC3OC(=O)C1C3C2 (stereo unspecified),i,10%,i,?,16%
COc1ccccc1-c1cc(NC=O)c2ncc(-c3ccc(S(C)(=O)=O)cc3)n2c1,16µM*,·,13µM*,·,·
O=C(Cc1cccs1)Nc1nc(-c2ccc(F)cc2F)cs1,?,?,23µM*,?,?
CCN(CC)S(=O)(=O)c1cccc(C(=O)Nc2ccc(Cl)cn2)c1,12µM*,21%,?,4%,-28%
COc1ccccc1CCNC(=O)CCc1c(C)c2cc3c(C)coc3cc2oc1=O,i,·,i,·,·
O=C1C(C2=NC(c3ccccn3)C3C(=O)N(c4ccc(OC(F)(F)F)cc4)C(=O)C23)=C(O)c2ccccc21 (stereo unspecified),i,?,4.6µM*,-8%,?
COc1ccc(Cn2c(SCC(=O)NCc3ccc(Cl)cc3)nc3ccsc3c2=O)cc1,i,·,i,·,·
CCN(CC)S(=O)(=O)c1ccc2c(c1)nc(CCC(=O)Nc1ccc3c(c1)OCO3)n2C,i,-9%,i,0%,-10%
O=c1ccn2c(n1)SC(c1ccccc1)C2 (stereo unspecified),i,·,?,·,·
CSCCC(NC(=O)c1cccc(C)c1)C(=O)NNC(=O)c1cccs1 (stereo unspecified),i,2%,i,-3%,20%
Cc1cc(S(=O)(=O)N2CCC(N3CCCCC3)CC2)ccc1-n1cnnn1,i,0%,i,1%,5%
O=C1CC[C@H](C(=O)N[C@@H]2C[C@H]2c2ccccc2)N1,·,-1%,·,-5%,·
Cc1ccc2c(c1)c(N=NC(N)=S)c(O)n2Cc1ccccc1,i,14%,i,0%,16%
Cc1ccccc1NC(=O)CSc1nnc(-c2cccc(Cl)c2)o1,i,·,i,·,·
SMILES,KB-V1 MDR tox,MCF10A rereplic,KB-3-1 tox,SW480 rerep,ELG1 repair inh
COC(=O)[C@@]12C[C@@H](CC(=O)NCCCN3CCCC3=O)C(=O)N(Cc3cccc4ccccc34)C1=CCC(C)(C)C2,i,·,i,·,·
O=C(CNS(=O)(=O)c1ccc(Br)s1)N1CCN(c2ncccn2)CC1,21µM*,-4%,i,-3%,-1%
Cc1ccccc1OCC(=O)N1CCCc2ccccc21,i,1%,i,-2%,?
CCOc1ccc(-c2csc(NC(=O)CSC3=NC(=O)CN3C(C)=O)n2)c2ccccc12,i,?,i,1%,?
O=c1[nH]c(=S)[nH]c2c1[C@H](CCc1cccc(Cl)c1)O[C@H](C1CC1)C2,i,·,i,·,·
COc1cc2ncnc(NCCCN3CCOCC3)c2cc1OC,i,-1%,i,-3%,11%
O=C(NCCn1cc(SCc2ccc(F)cc2)c2ccccc21)c1c(F)cccc1F,18µM*!,?,?,-2%,?
CC(=O)Nc1cccc(C(=O)Nc2ccccc2N2CCOCC2)c1,15µM*,?,16µM*,?,?
COc1ccccc1CNC(=O)c1ccc2nc(C)c(N(C)Cc3ccc(NC(C)=O)cc3)n2c1,i,·,i,·,·
CCNC(=O)c1cccc(NC(=O)CN2C(=O)NC3(CCCCC3)C2=O)c1,?,-2%,i,3%,4%
O=C(N/N=C/c1cccnc1)c1cc(-c2ccccc2)nc2ccccc12,i,15%,i,-2%,?
Oc1ccc(Cl)c2cccnc12,?,?,?,21µM*,·
CCCc1nc(SCc2cccnc2)c2c(=O)n(C)c(=O)n(C)c2n1,i,6%,i,-4%,16µM*
Cc1ccc(/C=N/NC(=O)CSc2nc3ccccc3c(=O)n2-c2ccccc2)s1,i,-65%,i,-6%,?
COc1cc([N+](=O)[O-])cc(/C=N/NC(=O)C(C)Nc2ccccc2C)c1O (stereo unspecified),12µM*,1.6µM*,?,?,?
Cc1ccc2nc(SCC(=O)Nc3ccc(C)c([N+](=O)[O-])c3)[nH]c2c1,i,7%,i,2%,8%
COc1ccc(N2CCN(C(=O)Cc3ncc(C(F)(F)F)cc3Cl)CC2)cc1,21µM*,3%,i,5%,?
O=C1c2[nH]nc(-c3ccccc3O)c2C(c2ccc(F)cc2)N1Cc1ccco1 (stereo unspecified),6.5µM*,?,?,?,0%
Cc1nc2ncccn2c1-c1csc(Nc2ccc(O)cc2)n1,i,28%,15µM*,8%,?
CCOC(=O)c1cc(CC)sc1NC(=O)c1cc([N+](=O)[O-])ccc1N1CCOCC1,i,?,1µM*,2.3µM*,-4%
C=CCOc1ccc(C(=O)/C=C2/C(=O)Nc3ccccc32)cc1,i,?,i,?,-4%
CSc1nsc(/C=C/Nc2ccc(C(=O)O)cc2)c1C#N,i,5.2µM*,i,?,2%
